Screens (PubChem)
RGS8-Gao reg = RGS8-Galphao binding modulators, primary screen, biochemical, multiplexed bead flow cytometry; AID 1423, 2008; 220,000 compounds, 0.34% hits; actives lie on both sides; Guanine nucleotide-binding protein G(o) subunit alpha (Homo sapiens), P09471; response (percent of control binding), % at 10 µM; in the data active = response below about 60% or above about 140%; inactive = in between;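 also: Galphao activated as the GDP aluminium fluoride complex binding bead-coupled RGS8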
Target sequence (P09471 whole entry, looked up): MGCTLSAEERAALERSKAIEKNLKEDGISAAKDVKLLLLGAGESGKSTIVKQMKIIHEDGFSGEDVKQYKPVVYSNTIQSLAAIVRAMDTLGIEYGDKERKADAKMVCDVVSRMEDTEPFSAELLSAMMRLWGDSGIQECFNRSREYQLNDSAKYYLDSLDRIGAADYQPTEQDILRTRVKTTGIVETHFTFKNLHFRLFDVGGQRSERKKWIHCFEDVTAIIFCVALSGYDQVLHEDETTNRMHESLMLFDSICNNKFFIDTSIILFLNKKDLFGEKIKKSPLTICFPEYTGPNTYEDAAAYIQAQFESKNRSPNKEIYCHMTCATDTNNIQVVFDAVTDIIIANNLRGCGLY
RGS7-Gao reg = RGS7-Galphao binding modulators, primary screen, biochemical, multiplexed bead flow cytometry; Guanine nucleotide-binding protein G(o) subunit alpha (Homo sapiens), P09471; binding response (% of control), % at 10 µM; AID 1439, 2008; 220,000 compounds, 0.35% hits; actives lie on both sides; in the data active = binding response below about 49% or above about 150%; inconclusive = no clear call, values can overlap the other calls; inactive = in between;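 also: fluorescent Galphao held in activated GDP-AlF4 state binding bead-coupled RGS7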
RGS4-Gao reg = modulators of RGS4 binding to Galphao, primary screen, biochemical, multiplexed bead flow cytometry; 220,000 compounds, 0.33% hits; Guanine nucleotide-binding protein G(o) subunit alpha (Homo sapiens), P09471; actives lie on both sides; binding response (% of control), % at 10 µM; in the data active = binding response below about 49% or above about 150%; inactive = in between;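 also: fluorescent Galphao activated with aluminum fluoride binding bead-coupled RGS4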
Avidin fluor = green autofluorescence of compounds with avidin beads – biophysical, 488/530 nm, flow cytometry, artefact control, profiling panel; compound fluorescence 488/530 nm; stronger effect = higher value; fluorescence (KMESF) at 10 µM; 220,000 compounds, 0.38% hits; in the data active = fluorescence above about 47
GSH bead fluor = compound fluorescence on glutathione beads, profiling panel, artefact control, biophysical, 488/530 nm, flow cytometry | 190,000 compounds, 0.25% hits | GSH beads flow cytometry, compound fluorescence 488/530 nm; stronger effect = higher value | fluorescence (KMESF) at 10 µM; in the data active = fluorescence above about 89;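 also: glutathione beads carrying GST-tagged Bcl family fusion proteins plus one bare bead set; values are compound well signal with DMSO vehicle wells as background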
RGS16-Gao = modulators of RGS16 binding to Galphao, primary screen, biochemical, human proteins, multiplexed bead flow cytometry | Regulator of G-protein signaling 16 (Homo sapiens) + Guanine nucleotide-binding protein … | bead-based flow cytometry RGS16-Galphao binding, fluorescence; actives lie on both sides | binding response (% of control), % at 10 µM | 220,000 compounds, 0.38% hits;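 also: Galphao activated by GDP with aluminum fluoride before binding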
RGS-Gao = modulators of RGS–Galpha-o binding, primary screen, biochemical, multiplexed beads, flow cytometry, RGS4/7/8/16/19; shares compounds with RGS16-Gao; multiplexed bead flow cytometry; RGS4–Galpha-o binding response, % at 10 µM; 1,600 compounds, 99% hits; AID 1504, 2009;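 also: fluorescently labeled Galpha-o bound to GDP with aluminium fluoride binding biotinylated RGS beads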
Biotin-avidin = disruption of biotin probe capture by avidin, counter-screen for RGS protein interaction modulators, biochemical, flow cytometry, bead-based. shares compounds with RGS16-Gao. streptavidin beads, fluorescein-biotin binding. inhibition, % at 10 µM. 1,700 tested, under 10 active;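 active = inhibition above 50%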;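 also: median green fluorescence of gated singlet beads compared with DMSO control wells; 0% = DMSO wells and 100% = complete loss of bead fluorescence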
RGS8-Gao single = RGS8-Galphao binding modulators, confirmation, biochemical, multiplexed bead flow cytometry, single concentration; shares compounds with RGS16-Gao; bead-based flow cytometry RGS8-Galphao binding, fluorescence; actives lie on both sides; binding response (% of control), % at 10 µM; 1,700 compounds, 3% hits; AID 1836, 2009; in the data active = binding response below about 72% or above about 130%; inactive = in between;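 also: Galphao activated as GDP AlF4 complex before binding bead RGS8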
RGS7-Gao confirm = RGS7-Galphao binding modulators, confirmation, biochemical, multiplexed bead flow cytometry, single concentration; shares compounds with RGS16-Gao; bead-based flow cytometry RGS7-Galphao binding; actives lie on both sides; response (percent of control binding), % at 10 µM; 1,700 compounds, 7.8% hits; AID 1837, 2009; in the data active = response below about 75% or above about 130%; inactive = in between;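 also: fluorescent Galphao activated with GDP and aluminum fluoride binding bead-coupled RGS7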
RGS16-Gao single = modulators of RGS16-Galphao protein binding, confirmation, biochemical, single concentration, multiplexed bead flow cytometry; shares compounds with RGS16-Gao; bead-based flow cytometry; actives lie on both sides; response (% of control binding), % at 10 µM; 1,700 compounds, 4% hits; AID 1838, 2009; in the data active = response below about 74% or above about 130%; inactive = in between;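 also: Galphao activated as the GDP aluminium fluoride complex binding bead-coupled RGS16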
RGS4-Gao single = modulators of RGS4-Galphao protein binding, confirmation, biochemical, single concentration, multiplexed bead flow cytometry; shares compounds with RGS16-Gao; actives lie on both sides; 1,700 compounds, 4% hits; AID 1840, 2009; binding response (% of control), % at 10 µM; in the data active = binding response below about 74% or above about 130%; inactive = in between
RGS19-Gao conf = regulators of RGS19-Galphao binding, confirmation, biochemical, single point, multiplexed bead flow cytometry | bead-based flow cytometry RGS19-Galphao binding; actives lie on both sides | 1,700 compounds, 5% hits | shares compounds with RGS16-Gao | response (percent of control binding), % at 10 µM; in the data active = response below about 50% or above about 160%; inactive = in between;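 also: 100% = no compound control and 0% = blank background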
Numbers without * were called inactive; ? = inconclusive; · = not tested or not shown; [ ] = dose if it differs, or a comment. An excerpt weighted towards active compounds, which were near 1.2% of everything screened. Unless noted, no rule for the calls is given here.

SMILES | RGS8-Gao reg | RGS7-Gao reg | RGS4-Gao reg | Avidin fluor | GSH bead fluor | RGS16-Gao | RGS-Gao | Biotin-avidin | RGS8-Gao single | RGS7-Gao confirm | RGS16-Gao single | RGS4-Gao single | RGS19-Gao conf
Cc1ccc(N/C=C(/C#N)c2ccsc2)cc1 | 102.1 | 99.9 | 102.2 | 12 | 26 | 102.5 | · | · | · | · | · | · | ·
O=C(N/N=C/c1cc([N+](=O)[O-])ccc1Cl)c1cc(-c2ccccc2)nc2ccccc12 | 104.3 | ? | 97.5 | 7 | · | 105.2 | · | · | · | · | · | · | ·
CC(=O)N/C(N)=N/c1nc2cc([N+](=O)[O-])ccc2o1 | 75.8 | ? | 97.4 | 5 | · | 97.7 | · | -1.2 | 93.2 | 88.5 | 93.2 | 94.9 | 100.0
O=C(NCCN1CCN(c2cccc(Cl)c2)CC1)C1CCCN(S(=O)(=O)c2cnc[nH]2)C1 (stereo unspecified) | 142.2*[activator] | 114.0 | 115.8 | 5 | 15 | 203.3 | 115.8* | · | · | · | · | · | ·
O=C(O)C1C2C=CC(C2)C1C(=O)N1CCOCC1 (stereo unspecified) | 107.2 | 104.3 | 103.5 | 15 | 32 | 105.2 | · | · | · | · | · | · | ·
CCOc1cc(/C=N/Nc2nc(-c3cccs3)c(NC(C)=O)s2)ccc1O | 97.3 | ? | 100.2 | 4 | · | 94.2 | · | · | · | · | · | · | ·
O=C1N(CN2CCC3(CC2)OCCO3)c2ccccc2C12OCCCO2 | 98.8 | 100.2 | 95.4 | 21 | 9 | 103.7 | · | · | · | · | · | · | ·
NS(=O)(=O)c1cccc(NC(=O)Cc2ccc(Cl)c(Cl)c2)c1 | 148.1*[activator] | 167.1*[activator] | 156.2*[activator] | 12 | 14 | 150.5 | · | 0.9 | 100.7 | 97.3 | 101.0 | 100.1 | 87.5
COc1ccc(-n2c(N)c(C(=O)Nc3c(C)n(C)n(-c4ccccc4)c3=O)c3nc4ccccc4nc32)cc1 | 141.1*[activator] | ? | 315.3*[activator] | 116* | · | 288.0*[activator] | · | 0.1 | 102.0 | 104.5 | 101.1 | 102.5 | 100.4
O=c1[nH]c(=O)n(Cc2ccco2)c2c1C(C(F)(F)F)(C(F)(F)F)N=C(c1ccc(F)cc1)N2 | 106.1 | 103.9 | 97.8 | 11 | 8 | 98.0 | · | · | · | · | · | · | ·
Cc1cccc(CC2S/C(=N/c3ccccn3)NC2=O)c1 (stereo unspecified) | 141.5*[activator] | 113.7 | 113.3 | 6 | 21 | 236.5 | 113.3* | -1.3 | 108.7 | 105.1 | 106.3 | 103.3 | 108.8
